PubChem BioAssay (NCATS)
Records with an inconclusive call do not appear. The source made the active and inactive calls.

Assay: qHTS for identification of novel therapeutic agents for treatment of microphthalmiaassociated transcription factor (MiT) renal cell carcinoma (RCC) (AID 1963991)
Settings: CellTiter-Glo, 48 h; for Potency: active = Z-AUC below -0.8 in all three lines; for z-score: stronger effect = lower value
Source text: PI: Marston Linehan Ph.D.
Urologic Oncology Branch, Center for Cancer Research (CCR)
National Cancer Institute (NCI), National Institute of Health (NIH), Bethesda, Maryland
MiT-Renal Cell Carcinoma (RCC) is characterized by genomic translocations involving microphthalmia-associated transcription factor (MiT) family members TFE3, TFEB, or MITF. MiT-RCC represents a specific subtype of sporadic RCC that is predominantly seen in young patients and can present with heterogeneous histological features making diagnosis challenging. Moreover, the disease biology of this aggressive cancer is poorly understood and there is no accepted standard of care therapy for patients with advanced disease. Tumor-derived cell lines have been established from human TFE3-RCC providing useful models for preclinical studies. TFE3-RCC tumor derived cell lines and their tissues of origin were characterized by IHC and gene expression analyses. An unbiased high-throughput drug screen was performed to identify novel therapeutic agents for treatment of MiT-RCC. Potential therapeutic candidates were validated in in vitro and in vivo preclinical studies. Mechanistic assays were conducted to confirm the on-target effects of drugs. The results of a high-throughput small molecule drug screen utilizing three TFE3-RCC tumor-derived cell lines identified five classes of agents with potential pharmacological efficacy, including inhibitors of phosphoinositide-3-kinase (PI3K) and mechanistic target of rapamycin (mTOR), and several additional agents, including the transcription inhibitor Mithramycin A. Upregulation of the cell surface marker GPNMB, a specific MiT transcriptional target, was confirmed in TFE3-RCC and evaluated as a therapeutic target using the GPNMB-targeted antibody-drug conjugate CDX-011. […] The results of the high-throughput drug screen and validation studies in TFE3-RCC tumor-derived cell lines have provided in vitro and in vivo preclinical data supporting the efficacy of the PI3K/mTOR inhibitor.
SEQUENCE No. (e.g., 1, 2, 3, etc.); […] (e.g., Cells, Incubation, Reagent, etc.); VALUE; DESCRIPTION.
1; Cells; 3 uL; white, solid-bottom Grenier assay plate.
2; Compounds; 23 nL; Kalypsis pin-tool (Wako USA).
3; Incubation; 48 hr; 37 C, 5% CO2, 95% humidity.
4; Reagent; 3 uL; CellTiter-Glo reagent (Promega).
5; Incubation; 15 min; room temperature.
6; Detection; Luminescence; ViewLux plate reader (PerkinElmer).
NOTES (numbers refer to Sequence numbers above)
1. Quantitative high-throughput screening (qHTS) of 1912 pharmacologically defined small molecule compounds was conducted on three TFE3-fusion cell lines bearing three different fusion partners (UOK109, UOK124, UOK145). Briefly, 500 cells in complete growth media were plated into white, solid-bottom, 1536-well tissue culture treated plates (Grenier Cat. 789173-F) using a Multidrop Combi cassette dispenser.
2. Twenty-three nanoliter of 1912 pharmacologically defined small molecule compounds of the NCATS Mechanism Interrogation PlatE (MIPE) version 4.0 were added to each assay plate using a Pintool Dispenser (Wako) equipped with 1536 pin head.
3. Plates were covered with stainless steel gasketed lids and incubated for 48 hours at standard cell culture conditions.
4. Viability was assessed by adding 3uL of CellTiter-Glo detection reagent (Promega).
5. Plates were covered with gasket lids and incubated for 15 minutes at room temperature.
6. Luminescence was measured on a ViewLux plate reader (PerkinElmer). Post-screen data processing used DMSO controls as 100% viability and empty wells as 0% viability and dose response curve fitting was done for all 11 concentrations for each compound.

[1] = TFE3-RCC UOK109 viability, measured here: UOK109 Z-AUC
[2] = TFE3-RCC viability, measured here: UOK124 Z-AUC
[3] = TFE3-RCC viability, measured here: UOK145 Z-AUC
Potency means the concentration at half of the fitted maximal effect.

| Compound | Potency (TFE3-RCC UOK109 viability) | z-score [1] | z-score [2] | z-score [3] |
| --- | --- | --- | --- | --- |
| Cc1cc(Nc2ncc3c(n2)N(C)C(=O)N(c2cc(NC(=O)c4cccc(C(F)(F)F)c4)ccc2C)C3)n(C)n1 | 264 nM (active) | -1.56 | -1.08 | -2.15 |
| CS(=O)(=O)N1CCc2c(-c3cnc(N)nc3)nc(N3CCOCC3)nc21 | 93.5 nM (active) | -2.02 | -1.41 | -1.55 |
| CC(C)N1[N]C(=C2C=c3cc(O)ccc3=N2)c2c(N)ncnc21 | 1870 nM (active) | -1.06 | -1.57 | -0.805 |
| CS[C@H]1SC[C@@H]2C(=O)N(C)[C@H](C(C)C)C(=O)OC[C@H](NC(=O)c3cnc4ccccc4n3)C(=O)N[C@H](C)C(=O)N(C)[C@@H]1C(=O)N(C)[C@H](C(C)C)C(=O)OC[C@H](NC(=O)c1cnc3ccccc3n1)C(=O)N[C@H](C)C(=O)N2C | 8.33 nM (active) | -2.31 | -3.01 | -2.26 |
| CC(=O)N1CCN(c2ccc(OCc3nn(C)c(C)c3-c3cccc4c(CCCOc5cccc6ccccc56)c(C(=O)O)n(Cc5cccnc5)c34)cc2)CC1 | 935 nM (active) | -1.06 | -1.35 | -1.45 |
| CCCCCCCCCCCCc1ccc(S(=O)(=O)Nc2nncs2)cc1 |  | 1.37 | 2.17 | 1.03 |
| CCCCCCCCCCCC(CC1OC(=O)C1CCCCCC)OC(=O)C(CC(C)C)NC=O (stereo unspecified) |  | 0.558 | -0.129 | 0.669 |
| O=C(O)C=Cc1ccc(Cn2ccnc2)cc1 |  | 0.607 | 0.722 | 0.686 |
| NC(=O)c1cccc(-c2cccc(OC(=O)NC3CCCCC3)c2)c1 |  | 0.801 | 0.852 | 0.744 |
| COC1=C(OC)C(=O)C(CC=C(C)CCC=C(C)CCC=C(C)CCC=C(C)CCC=C(C)CCC=C(C)CCC=C(C)CCC=C(C)CCC=C(C)CCC=C(C)C)=C(C)C1=O |  | 0.576 | 0.211 | 0.661 |
| CC[C@H]1OC(=O)[C@H](C)[C@@H](O[C@H]2C[C@@](C)(OC)[C@@H](O)[C@H](C)O2)[C@H](C)[C@@H](O[C@@H]2O[C@@H](C)C[C@H](N(C)C)[C@@H]2O)[C@](C)(O)C[C@@H](C)C(=O)[C@H](C)[C@@H](O)[C@]1(C)O |  | 0.677 | 0.444 | 0.443 |
| CCC[C@H]1C[C@H](C(=O)N[C@@H]([C@@H]2O[C@@H](SC)[C@@H](O)[C@@H](O)[C@@H]2O)[C@H](C)Cl)N(C)C1 |  | 0.606 | 0.328 | -0.0561 |
